High-throughput results from PubChem BioAssay.
The list is not random: actives were taken first. Their share in the collection is about 10%.
HPGD block = qHTS Assay for Inhibitors of HPGD (15-Hydroxyprostaglandin Dehydrogenase) | Potency, µM, for the others: at the top dose activity change, negative = inhibition, hits mostly inhibitors | purified HPGD, NADH fluorescence kinetic, PGE2 substrate | AID 894, 2007 | hit rate 4.3% among 150,000; also: potency is read from the fitted curve at half-maximal effect
Target sequence (P15428 whole entry, looked up): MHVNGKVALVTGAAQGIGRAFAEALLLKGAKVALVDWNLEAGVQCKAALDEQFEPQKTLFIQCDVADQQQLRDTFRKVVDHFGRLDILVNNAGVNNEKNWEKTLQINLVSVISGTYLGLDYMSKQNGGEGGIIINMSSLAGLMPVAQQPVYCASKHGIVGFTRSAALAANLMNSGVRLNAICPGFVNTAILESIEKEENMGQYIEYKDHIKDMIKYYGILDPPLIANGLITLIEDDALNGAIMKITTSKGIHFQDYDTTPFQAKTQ
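20 nM HPGD preincubated 15 min at room temperature with compound in 50 mM Tris-HCl pH 8, 0.01% Tween 20. Started with 1 mM NAD+ and 30 uM prostaglandin E2; NADH fluorescence (360/450 nm) read 5 times over 30-s intervals, last minus first.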
PNC inhibitor = High Content Assay for Compounds that inhibit the Assembly of the Perinucleolar Compartment; activity change (PNC), negative = inhibition, % at 10 µM; hit rate 3.1% among 140,000; PC3M PTB-GFP, PNC prevalence imaging, 16 h; hits give low values;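 active = readout at or below -70, meaning at least 70% loss of cells showing the perinucleolar compartment, a nuclear body marking cancer cells; inconclusive = readout between -30 and a set limit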;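 also: plate controls were DMSO wells for no effect and camptothecin positive control wells for full effect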
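Compounds are pinned in duplicate onto adhered PC3M cells stably expressing GFP-tagged PTB and incubated 16 h at 37 C. Cells are then fixed, nuclei stained with Hoechst, and PNC-positive cells counted.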
LMNA splice mod = qHTS Assay for Modulators of Lamin A Splicing | HeLa LMNA splicing GFP/RFP minigene ratio, 48 h | Potency, µM (titrated, usually from 46.1 µM), for inactives: at the top dose ratio change, negative = inhibition, actives largely listed as inhibitors | hit rate 0.01% among 200,000; active = well fitted inhibition curve with a large enough effect in the signal ratio, with a control signal flat, not every such curve was filed as active; inconclusive = small, poorly fitted or top-dose-only effect, or effect the other way, or a change in a side signal; the % refers to the signal ratio; also: potency is read from the fitted curve at half-maximal effect
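Read-out is the ratio of GFP to DsRed2 object intensity, acquired by 488 nm laser-scanning cytometry on HeLa lamin A-EGFP minigene reporter cells. Compound incubation 48 hrs at 37 °C in Opti-MEM with 2% FBS; DMSO 0.5% final.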
KinaseGlo FLuc = Counterscreen for Luciferase (Kinase-Glo TM) Inhibition. Luciferin 4-monooxygenase (Photuris pensylvanica), Q27757. Kinase-Glo luciferase, ATP luminescence, 8 min. Potency, µM (highest dose often 38.3 µM), without a hit: top-dose activity change, negative = inhibition, usual class: inhibitors. hit rate 0.28% among 200,000; active = well fitted inhibition curve with a large enough effect; inconclusive = small, poorly fitted or top-dose-only effect; also: potency is read from the fitted curve at half-maximal effect; nearly all actives have a fitted effect of over 60% in size
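Inhibition of Kinase-Glo luciferase light generation was assessed at 10 uM ATP in pH 7.2 imidazole buffer, with luminescence measured after eight minutes at ambient temperature.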
ALDH1A1 inh = qHTS Assay for Inhibitors of Aldehyde Dehydrogenase 1 (ALDH1A1) | Aldehyde dehydrogenase 1A1 (Homo sapiens), P00352 | Purified ALDH1A1, NADH fluorescence, propionaldehyde substrate | Potency, µM (highest dose often 75.3 µM), inactives show at the highest dose activity, negative = inhibition, usual class: inhibitors | hit rate 7.3% among 220,000;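 also: potency is read from the fitted curve at half-maximal effect; plate controls were no enzyme wells and a reference inhibitor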
* hit, by the source's call; ? = inconclusive; nt = no result given; [ ] = remark or other dose. Unless noted, calls follow the shape of the dose curve; as a rule, active = well fitted inhibition curve with a large enough effect (not every such curve was filed as active); inconclusive = small, poorly fitted or top-dose-only effect, or another doubt; inactive = no such curve, though single readings can be large or run the other way. Unless noted, % is scaled to controls: 0 for no effect and ±100 for the full control effect.

SMILES	HPGD block	PNC inhibitor	LMNA splice mod	KinaseGlo FLuc	ALDH1A1 inh
COc1ccc(-c2noc(CCC(=O)N(C)c3cccc(C)c3)n2)cc1	-23%	1	?	-3%	3%
Cc1ccc(Nc2nc(CSc3nnnn3-c3ccccc3)cs2)cc1	-13%	-13	?	-1%	8.9µM*
CS(=O)(=O)N(CC(=O)NCc1ccccc1)C1CCCCC1	-7%	?	-5%	1%	5%
CCn1c(=N)n(CC(=O)C23CC4CC(CC(C4)C2)C3)c2ccccc21	?	?	?	-1%	22µM*
COc1ccccc1/C=C/C1C(C(=O)OCC(C)C)=C(C)N=C2SCCC(=O)N21 (stereo not given)	nt	nt	nt	1%	22µM*
CNC(=O)COC(=O)[C@@H](Nc1ccc(S(=O)(=O)N2CCOCC2)cc1[N+](=O)[O-])C(C)C	-2%	-113*	-5%	-3%	?
Fc1cccc(-n2ncc(-c3nnnn3-c3ccccc3)c2C(F)(F)F)c1	-2%	-84*	-29%	1%	-6%
COCCNc1ncnc2c1cnn2-c1cc(Cl)ccc1C	nt	nt	-12%[46 µM]	nt	nt
Cn1cc(-c2cc3n(n2)CCC(=O)N3CC(=O)NCc2ccccc2)c2ccccc21	nt	nt	7%[46 µM]	nt	nt
Cc1ccc(/C=c2\sc3nc(-c4ccccc4Br)nn3c2=O)o1	20µM*	?	-4%	0%	13µM*
CCOc1ccc(NC(=O)CN(c2ccc(OC)cc2)S(C)(=O)=O)cc1	-16%	?	?	0%	?
CCOC(=O)c1ccccc1NC(=O)c1cc2ccc3cccnc3c2[nH]1	nt	nt	2%[46 µM]	nt	nt
O=C(COC(=O)c1cnccn1)c1ccc2c(c1)CCCC2	-12%	-2	14%	0%	28µM*
BrC/C=C/CBr	-2%	nt	nt	nt	25µM*
CCOc1ccc(N2C(=O)CC(Sc3ncccn3)C2=O)cc1 (stereo not given)	1%	19	8%	1%	22µM*
Cc1cccc2c1Oc1ccccc1[C@@H]2NC(=O)c1ccc([N+](=O)[O-])cc1	-4%	nt	nt	-7%[7.66 µM]	6%[13.5 µM]
CC(=O)Nc1ccc(Oc2ccc(-c3noc(C)n3)cc2)cc1	7.9µM*	2	?	-4%	-5%
CCOC(=O)c1c(NC(=S)Nc2ccc(OC)cc2)sc2c1CCC2	-21%	-6	-10%	-2%	?
Cc1ccccc1NC(=O)c1cc(C(=O)c2cc(Cl)ccc2O)cn(-c2ccccc2C)c1=O	10µM*	22	?	0%	-3%
CN(C)c1ccc(C(=S)N2CCCCCC2)cc1	28µM*	?	10%	-3%	?
Cc1cc(C)n(CC(O)Cn2ccc3ccccc32)n1 (stereo not given)	?	11	-2%	18%	-16%
CCS(=O)(=O)c1ccc2oc(SCC(=O)NC34CC5CC(CC(C5)C3)C4)nc2c1	-13%	-26	-19%	2%	0%
CSc1nnc(-c2ccc(Cl)cc2Cl)o1	-20%	-2	-8%	-1%	8%
Clc1cc2c(c(Cn3cnc4ccccc43)c1)OCOC2	-9%	-100*	-20%	2%	-1%
CN1CCN(c2ccc([N+](=O)[O-])cc2/C=N/NC(=O)c2cccc([N+](=O)[O-])c2)CC1	-17%	-1	-7%	1%	20µM*
SMILES	HPGD block	PNC inhibitor	LMNA splice mod	KinaseGlo FLuc	ALDH1A1 inh
COc1ccc(CCC(=O)Nc2cccc(Cl)c2)cc1	-9%	-83*	-2%	-3%	-11%
O=C(CSc1nnnn1-c1ccccc1)CC(=O)Nc1ccc(Cl)cc1	-31%	35	?	0%	2.2µM*
CC(C)(C)NC(=O)CSc1nnc(NC(=O)CCn2cnc3ccccc3c2=O)s1	-18%	-122*	10%	4%	15%
COc1ccc(CCN2CC(C#N)=C3c4cc(OC)c(OC)cc4CCN3C2)cc1OC	7.1µM*	-7	-5%	-3%	?
CC(NC(=O)/C(C#N)=C/c1cn[nH]c1-c1ccccc1)c1ccccc1 (stereo not given)	14µM*	25	-5%	2%	7.9µM*
CN(C)c1ncc2nc(-c3cccs3)c(=O)n(C3CC3)c2n1	?	nt	nt	-1%	?
CCOC(=O)N1CCN(Cc2nc3c(c(=O)n(C)c(=O)n3C)n2Cc2ccc(F)cc2)CC1	-15%	?	-11%	10%	-5%
CCOC(=O)c1cc(-c2ccccc2)sc1NC(=O)CC	?	-16	?	2%	?
O=C(NCc1ccco1)c1cc(-c2ccccn2)nc2ccccc12	-5%	27	-2%	0%	-12%
C[C@H]1COC(=O)[C@H]2CCCN2C(=O)[C@@H](C)COC(=O)[C@H](Cc2ccccc2)NC1=O	nt	nt	nt	nt	3%[13.5 µM]
O=C1ON=C(c2ccccc2)/C1=C/c1ccc(OS(=O)(=O)c2ccccc2)cc1	10µM*	?	-7%	3%	11µM*
COc1ccc2c3c(cccc13)C(=O)N(O)C2=O	-15%	-3	?	3%	?
Cc1ccc(NCc2nnc(SCC(=O)N3CCc4ccccc43)n2C)cc1	0%	-12	14%	0%	8.9µM*
CC(Oc1ccccc1)C(=O)Nc1ccccc1C(=O)OCc1cc(=O)n2nc(C3CC3)sc2n1 (stereo not given)	nt	nt	3%[46 µM]	nt	nt
O=C(Nc1ccccc1C(=O)O)c1ccc(NC(=O)c2ccc(Br)o2)cc1	18µM*	56	16%	2%	?
COc1ccc(C2C(C(=O)N3CCN(c4ccccc4)CC3)c3ccccc3C(=O)N2C)cc1 (stereo not given)	-18%	-100*	-13%	2%	2.2µM*
Cn1c(=O)[nH]c2cc(-c3noc(-c4ccc(C#N)cc4)n3)ccc21	nt	nt	-3%[46 µM]	nt	nt
CCC[C@@H]1O[C@@H]2C[C@@H]3[C@H]4CCC5=CC(=O)C=C[C@@]5(C)[C@H]4[C@H](O)C[C@@]3(C)[C@@]2(C(=O)CO)O1	-1%	nt	10%	-4%[17.1 µM]	-2%[20.9 µM]
COC(=O)C(C)Sc1nc2c(c(=O)n(C)c(=O)n2C)n1CCC(C)C (stereo not given)	-14%	-7	-2%	0%	?
Cc1ccc(CSc2nc3c(c(=O)[nH]c(=O)n3C)n2CCC(C)C)cc1	-7%	2	4%	-6%	?
CCCOc1ccc2oc(=O)c3c(c2c1)CCCN3C(=O)CN1CCN(c2ncccn2)CC1	nt	?	-1%	nt	2.8µM*
COc1ccccc1/C=C1\SC(=S)N(N2C(=O)CCCC2=O)C1=O	nt	nt	?	4%	25µM*
